# According to PubChem BioAssay AID1946 (Johns Hopkins Ion Channel Center, 2009):
# Hit rate of the full screen: of about 2,400 compounds, about 180 (7.5%) were called active. The list comes from a sample in which actives are over-represented; it also holds similar structures and randomly drawn compounds. Unmarked numbers belong to inactive results.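 How the source made its calls: active means readout below zero, meaning a drop past 3 SD under the dofetilide-free negative control mean; inactive means the rest.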
# Target: Potassium voltage-gated channel subfamily KQT member 2 (Rattus norvegicus) (UniProt O88943)
# Sequence (O88943 whole entry, looked up): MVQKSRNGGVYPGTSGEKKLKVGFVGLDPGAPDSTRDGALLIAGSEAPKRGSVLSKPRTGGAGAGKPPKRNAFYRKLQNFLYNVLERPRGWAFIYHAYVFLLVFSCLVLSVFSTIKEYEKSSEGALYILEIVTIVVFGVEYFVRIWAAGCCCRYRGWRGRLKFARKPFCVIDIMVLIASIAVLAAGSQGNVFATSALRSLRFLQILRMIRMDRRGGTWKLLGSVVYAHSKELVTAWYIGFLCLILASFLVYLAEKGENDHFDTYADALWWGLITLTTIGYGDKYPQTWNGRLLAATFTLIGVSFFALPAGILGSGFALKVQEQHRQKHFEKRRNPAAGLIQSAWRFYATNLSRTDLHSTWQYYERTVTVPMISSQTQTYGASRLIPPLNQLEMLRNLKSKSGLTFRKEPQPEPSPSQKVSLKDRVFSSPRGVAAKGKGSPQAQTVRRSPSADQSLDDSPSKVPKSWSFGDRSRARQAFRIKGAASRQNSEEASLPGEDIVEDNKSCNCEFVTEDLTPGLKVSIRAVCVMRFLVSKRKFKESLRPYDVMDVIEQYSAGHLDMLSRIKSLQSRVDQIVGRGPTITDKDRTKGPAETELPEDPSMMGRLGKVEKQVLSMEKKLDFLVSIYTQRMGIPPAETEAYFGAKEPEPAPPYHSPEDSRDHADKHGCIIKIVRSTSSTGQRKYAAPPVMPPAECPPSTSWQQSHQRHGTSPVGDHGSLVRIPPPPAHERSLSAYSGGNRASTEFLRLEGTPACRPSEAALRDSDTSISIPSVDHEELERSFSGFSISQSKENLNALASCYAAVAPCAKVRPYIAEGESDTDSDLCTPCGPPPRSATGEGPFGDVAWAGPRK
# Assay: rat KCNQ2 channel inhibition by compounds alone, confirmation, counter-screen for hERG block protector project, cell-based, CHO, FluxOR thallium flux (AID 1946)
# Conditions: CHO-KCNQ2 cells, FluxOR thallium flux fluorescence, at 10 µM, active compounds read low
row,SMILES,activity change vs negative control
1,CC(=NCc1ccco1)c1c(O)n(-c2ccc(C)cc2)c(=O)[nH]c1=O,18.6%
2,O=C1CC(=O)N(c2cccc(C(F)(F)F)c2)C(=O)N1,10.7% [zero marks the 3-SD hit cutoff]
3,CN1C(=O)/C(=C\c2ccc(Br)s2)C(=O)NC1=S,6.5%
4,Cc1ccc(-n2c(O)c(/C=N/Nc3ccccc3)c(=O)[nH]c2=O)cc1C,18.8%
5,COc1ccccc1N1CCN(Cc2ccc(F)cc2)CC1,8.2%
6,COc1ccc2c(c1)/C(=C/c1cnc[nH]1)C(=O)N2,28% [zero marks the 3-SD hit cutoff]
7,Oc1cccc2cccnc12,24.3% [zero marks the 3-SD hit cutoff]
8,O=C(O)CCC(=O)NCCC1=c2ccccc2=N/C1=C\c1c(O)n(Cc2ccc(F)cc2)c(=S)[nH]c1=O,-3.3% (active)
9,O=c1[nH]c(=S)[nH]c(O)c1/C=C1/C=c2ccccc2=N1,-4.3% (active)
10,Cc1ccccc1N1C(=O)/C(=C/c2ccco2)C(=O)NC1=S,15%
11,CCCc1[nH]nc2c1C1(C(=O)N(Cc3ccccc3)c3ccccc31)C(C(=O)OC)=C(N)O2 (stereo not given),3.3% [zero marks the 3-SD hit cutoff]
12,O=C(Cn1ncc2c3ccccc3n(Cc3ccccc3F)c2c1=O)N1CCC2(CC1)OCCO2,64.8%
13,N#CC1=C(N)Oc2c(c(=O)oc3ccccc23)C1c1cccnc1 (stereo not given),7.9% [zero marks the 3-SD hit cutoff]
14,Cc1nc2ccccc2c(=O)n1-c1cc([N+](=O)[O-])cc([N+](=O)[O-])c1,-5.3% (active)
15,O=C(O)c1c[nH]c2ccc(S(=O)(=O)N(CCCl)CCCl)cc12,14% [zero marks the 3-SD hit cutoff]
16,O=C1NC(=O)N(c2ccccc2)C(=O)/C1=C/c1ccc(Sc2ccccc2)o1,-2.5% (active)
17,NCCc1ccc(S(N)(=O)=O)cc1,-1.5% [zero marks the 3-SD hit cutoff] (active)
18,C1CCC2S[C@H]3CCCCC3NC2C1 (stereo not given in full),6.1% [zero marks the 3-SD hit cutoff]
19,COc1ccc2c3c1OC1C(O)C=CC4C(C2)[N+](C)(C)CCC341 (stereo not given),11.5%
20,CN1C(=O)/C(=C/c2ccc(Cl)s2)C(=O)NC1=S,9.5%
21,C=CCn1c(O)c(/C=C2/C=c3ccccc3=N2)c(=O)[nH]c1=S,3.2%
22,O=C1NC(=S)N(c2ccc(F)cc2)C(=O)/C1=C/c1ccco1,22.1%
23,CCCCn1c(O)c(C(CC)=Nc2ccc(OCC)cc2)c(=O)[nH]c1=O,3.2%
24,CCOC(=O)Cn1cc([N+](=O)[O-])nc1[N+](=O)[O-],14.6% [zero marks the 3-SD hit cutoff]
25,O=c1[nH]c(=S)[nH]c(O)c1N=Nc1ccc(S(=O)(=O)N2CCc3ccccc32)cc1,7.8%
26,Cc1ccc(S(=O)(=O)NC(Cc2cnc[nH]2)C(=O)O)cc1 (stereo not given),7.9% [zero marks the 3-SD hit cutoff]
27,O=c1[nH]c(O)c(/C=C2/C=CC(c3cc(Cl)ccc3Cl)=N2)c(=O)[nH]1,-2.7% (active)
28,CCOC(=O)c1c(NS(=O)(=O)c2ccccc2)n(CCCOC)c2nc3ccccc3nc12,1.7% [zero marks the 3-SD hit cutoff]
29,O=c1c2cc(Br)ccc2[nH]c(=S)n1-c1ccccc1,9.1% [zero marks the 3-SD hit cutoff]
30,O=C1NC(=O)C(=Cc2ccc(-c3ccc(Cl)cc3)o2)C(=O)N1,11%
